Test results: PubChem BioAssay AID1159580 (chemical genetic matrix, 2015)
“And” between values parts separate entries of the source, which are not always exact repeats. Equal values may be shown once. Out of some 5,500 compounds screened, about 2,000 (36%) were called active. Inconclusive results (about 18%) are left out. Rule as the data show it: active = normalized growth mostly below about 0.91 (no sharp cut-off); inconclusive = no clear call, values can overlap the other calls; inactive = mostly above about 0.92. Some of the results follow.

Experiment: chemical genetic growth profiling, strain panel (AID 1159580);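 also: tested at 20 µM; growth read once vehicle control cultures reached saturation at 30 °C; 1 = growth at the plate median or of vehicle wells; lower values mean less growth of the strain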
Details: growth OD

Measured: normalized growth

Cn1c(=O)c2[nH]c(C3CCCC3)nc2n(C)c1=O
inactive: S. cerevisiae deletion strains, locus YJR075W, strain HOC1, hits give low values 1.01 and 1.04 | S. cerevisiae deletion strains, locus YKL009W, strain mrt4, hits give low values 1 | S. cerevisiae deletion strains, locus YKL068W, hits give low values 1.02 | S. cerevisiae deletion strains, locus YKL085W, strain MDH1 (second series), hits give low values 1.05 | S. cerevisiae deletion strains, locus YKL085W, strain MDH1, hits give low values 1.05 | S. cerevisiae deletion strains, locus YKL160W, strain elf1, hits give low values 0.983 | S. cerevisiae deletion strains, locus YKL190W, strain CNB1, hits give low values 1.02 | S. cerevisiae deletion strains, locus YKR001C, strain vps1, hits give low values 1 | S. cerevisiae deletion strains, locus YKR026C, strain gcn3, hits give low values 1 | S. cerevisiae deletion strains, locus YKR091W, strain srl3, hits give low values 0.991 | S. cerevisiae deletion strains, locus YLL001W, strain dnm1, hits give low values 0.97 | S. cerevisiae deletion strains, locus YLL026W, hits give low values 0.989 | S. cerevisiae deletion strains, locus YLL041C, strain sdh2, hits give low values 0.988 | S. cerevisiae deletion strains, locus YLR027C, strain aat2, hits give low values 0.995 | S. cerevisiae deletion strains, locus YLR039C, strain RIC1, hits give low values 0.966 | S. cerevisiae deletion strains, locus YLR058C, strain SHM2, hits give low values 1.01 | S. cerevisiae deletion strains, locus YLR102C, strain apc9, hits give low values 0.999 | S. cerevisiae deletion strains, locus YLR113W, strain HOG1, hits give low values 1 | S. cerevisiae deletion strains, locus YLR221C, strain rsa3, hits give low values 0.988 | S. cerevisiae deletion strains, locus YLR258W, strain gsy2, hits give low values 0.972 | S. cerevisiae deletion strains, locus YLR262C, strain YPT6 (second series), hits give low values 0.997 | S. cerevisiae deletion strains, locus YLR262C, strain YPT6, hits give low values 1.04 | S. cerevisiae deletion strains, locus YLR268W, strain sec22, hits give low values 0.988 | S. cerevisiae deletion strains, locus YLR320W, strain mms22, hits give low values 0.989 | S. cerevisiae deletion strains, locus YLR330W, strain CHS5, hits give low values 1.01 | S. cerevisiae deletion strains, locus YLR342W, strain FKS1 (second series), hits give low values 1 | S. cerevisiae deletion strains, locus YLR342W, strain FKS1, hits give low values 0.986 | S. cerevisiae deletion strains, locus YLR357W, strain rsc2, hits give low values 0.954 | S. cerevisiae deletion strains, locus YLR370C, strain arc18, hits give low values 0.997 | S. cerevisiae deletion strains, locus YLR371W, strain rom2, hits give low values 0.997 | S. cerevisiae deletion strains, locus YLR384C, strain iki3, hits give low values 0.986 | S. cerevisiae deletion strains, locus YLR418C, strain cdc73, hits give low values 0.989 | S. cerevisiae deletion strains, locus YML016C, strain PPZ1, hits give low values 1.02 | S. cerevisiae deletion strains, locus YML032C, strain rad52, hits give low values 0.99 | S. cerevisiae deletion strains, locus YML120C, strain ndi1, hits give low values 0.992 | S. cerevisiae deletion strains, locus YML124C, strain tub3, hits give low values 0.998 | S. cerevisiae deletion strains, locus YMR058W, strain fet3, hits give low values 1 | S. cerevisiae deletion strains, locus YMR078C, strain ctf18, hits give low values 0.996 | S. cerevisiae deletion strains, locus YMR125W, strain sto1, hits give low values 0.979 | S. cerevisiae deletion strains, locus YMR129W, hits give low values 0.999 | S. cerevisiae deletion strains, locus YMR205C, strain PFK2, hits give low values 0.988 | S. cerevisiae deletion strains, locus YMR223W, strain ubp8, hits give low values 0.989 | S. cerevisiae deletion strains, locus YMR231W, strain pep5, hits give low values 0.988 | S. cerevisiae deletion strains, locus YMR263W, strain SAP30, hits give low values 1.02 and 0.995 | S. cerevisiae deletion strains, locus YMR307W, strain GAS1, hits give low values 1.05 and 1.01 | S. cerevisiae deletion strains, locus YNL067W, strain RPL9B, hits give low values 1.02 | S. cerevisiae deletion strains, locus YNL071W, strain lat1, hits give low values 0.997 | S. cerevisiae deletion strains, locus YNL128W, strain TEP1, hits give low values 1.01 and 0.993 | S. cerevisiae deletion strains, locus YNL153C, strain GIM3, hits give low values 1.01 and 0.975 | S. cerevisiae deletion strains, locus YNL175C, strain NOP13, hits give low values 0.977 | S. cerevisiae deletion strains, locus YNL183C, strain NPR1, hits give low values 0.942 | S. cerevisiae deletion strains, locus YNL197C, strain WHI3, hits give low values 0.935 | S. cerevisiae deletion strains, locus YNL209W, strain ssb2, hits give low values 0.996 | S. cerevisiae deletion strains, locus YNL224C, strain SQS1, hits give low values 0.989 | S. cerevisiae deletion strains, locus YNL233W, strain BNI4, hits give low values 1.01 | S. cerevisiae deletion strains, locus YNL248C, strain rpa49, hits give low values 0.968 | S. cerevisiae deletion strains, locus YNL250W, strain rad50, hits give low values 1 | S. cerevisiae deletion strains, locus YNL271C, strain bni1, hits give low values 0.989 | S. cerevisiae deletion strains, locus YNL298W, strain CLA4, hits give low values 0.998 | S. cerevisiae deletion strains, locus YNL307C, strain MCK1, hits give low values 0.996 | S. cerevisiae deletion strains, locus YNL322C, strain KRE1 (second series), hits give low values 0.985 | S. cerevisiae deletion strains, locus YNL322C, strain KRE1, hits give low values 1.01 | S. cerevisiae deletion strains, locus YNR049C, strain mso1, hits give low values 0.994 | S. cerevisiae deletion strains, locus YNR052C, strain pop2, hits give low values 1 | S. cerevisiae deletion strains, locus YOL006C, strain TOP1, hits give low values 1.05 | S. cerevisiae deletion strains, locus YOL012C, strain htz1 0.701 | S. cerevisiae deletion strains, locus YOL147C, strain pex11, hits give low values 0.986 | S. cerevisiae deletion strains, locus YOR001W, strain rrp6, hits give low values 0.989 | S. cerevisiae deletion strains, locus YOR061W, strain CKA2, hits give low values 1.01 | S. cerevisiae deletion strains, locus YOR069W, strain VPS5, hits give low values 1.01 | S. cerevisiae deletion strains, locus YOR070C, strain gyp1, hits give low values 0.998 | S. cerevisiae deletion strains, locus YOR080W, strain dia2, hits give low values 0.985 | S. cerevisiae deletion strains, locus YOR083W, strain WHI5 (second series), hits give low values 0.977 | S. cerevisiae deletion strains, locus YOR083W, strain WHI5, hits give low values 0.99 | S. cerevisiae deletion strains, locus YOR106W, strain vam3, hits give low values 0.991 | S. cerevisiae deletion strains, locus YOR136W, strain idh2, hits give low values 0.988 | S. cerevisiae deletion strains, locus YOR144C, strain elg1, hits give low values 0.998 | S. cerevisiae deletion strains, locus YOR184W, strain ser1, hits give low values 0.981 | S. cerevisiae deletion strains, locus YOR231W, strain MKK1, hits give low values 0.981 | S. cerevisiae deletion strains, locus YOR265W, strain rbl2, hits give low values 1 | S. cerevisiae deletion strains, locus YOR270C, strain vph1, hits give low values 1.02 | S. cerevisiae deletion strains, locus YOR290C, strain snf2, hits give low values 0.925 | S. cerevisiae deletion strains, locus YOR316C, strain cot1, hits give low values 0.999 | S. cerevisiae deletion strains, locus YPL051W, strain arl3, hits give low values 0.992 | S. cerevisiae deletion strains, locus YPL055C, strain LGE1, hits give low values 1.02 | S. cerevisiae deletion strains, locus YPL078C, strain atp4, hits give low values 0.997 | S. cerevisiae deletion strains, locus YPL106C, strain sse1, hits give low values 0.985 | S. cerevisiae deletion strains, locus YPL240C, strain hsp82, hits give low values 0.983 | S. cerevisiae deletion strains, locus YPL241C, strain CIN2, hits give low values 1.04 and 1.01 | S. cerevisiae deletion strains, locus YPL256C, strain CLN2, hits give low values 0.953 | S. cerevisiae deletion strains, locus YPR119W, strain clb2, hits give low values 0.997 | S. cerevisiae deletion strains, locus YPR141C, strain kar3, hits give low values 0.997 | S. cerevisiae deletion strains, locus YPR163C, strain tif3, hits give low values 0.998 | S. cerevisiae deletion strains, locus YPR167C, strain met16, hits give low values 0.997 | S. cerevisiae deletion strains, strain wtn01, hits give low values 1.01 | S. cerevisiae strains, strain wild type, hits give low values 1.01
